TLR9-MyD88 block = inhibitors of TLR9-MyD88 association in cells, primary screen, cell-based, CHO, BLA complementation, fluorescence; Toll-like receptor 9 (Homo sapiens) + Myeloid differentiation primary response protein …; CCF4 FRET ratio; inhibition, % at 4.98 µM; hit rate 0.21% among 340,000;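 active = inhibition above the mean over all tested compounds plus 3 SD, cut at about 21% in these data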
NPR1 activator = GC-A stimulated cGMP production enhancers – HEK293 GC-A cells, cGMP TR-FRET, EC30 ANP, primary screen; AID 1671463, 2021; 0% at EC30 ANP, 100% saturating ANP; activation, % at 10 µM; Atrial natriuretic peptide receptor 1 (Homo sapiens), P16066; hit rate 0.14% among 370,000; in the data active = activation above about 40%
TLR4 MyD88 comp = inhibitors of TLR4-MyD88 association in cells, primary screen, cell-based, HeLa CL3-4, BLA complementation, FRET ratio | Toll-like receptor 4 (Homo sapiens) + Myeloid differentiation primary response protein … | HeLa CL3-4 TLR4/MyD88 BLA complementation | inhibition, % at 8.4 µM | hit rate 0.18% among 200,000 | AID 861, 2007; in the data active = inhibition above about 25%
NPR2 activator = human GC-B receptor activators, primary screen, HEK293 GC-B cells, cGMP TR-FRET, EC30 CNP; hit rate 0.11% among 370,000; activation, % at 10 µM; Atrial natriuretic peptide receptor 2 (Homo sapiens), P20594; AID 1920062, 2024; 0% at EC30 CNP, 100% saturating CNP;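 active = activation at 10 µM reaching about 35% in either raw or pattern-adjusted values, limit read from the data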
Target sequence (P20594 whole entry, looked up): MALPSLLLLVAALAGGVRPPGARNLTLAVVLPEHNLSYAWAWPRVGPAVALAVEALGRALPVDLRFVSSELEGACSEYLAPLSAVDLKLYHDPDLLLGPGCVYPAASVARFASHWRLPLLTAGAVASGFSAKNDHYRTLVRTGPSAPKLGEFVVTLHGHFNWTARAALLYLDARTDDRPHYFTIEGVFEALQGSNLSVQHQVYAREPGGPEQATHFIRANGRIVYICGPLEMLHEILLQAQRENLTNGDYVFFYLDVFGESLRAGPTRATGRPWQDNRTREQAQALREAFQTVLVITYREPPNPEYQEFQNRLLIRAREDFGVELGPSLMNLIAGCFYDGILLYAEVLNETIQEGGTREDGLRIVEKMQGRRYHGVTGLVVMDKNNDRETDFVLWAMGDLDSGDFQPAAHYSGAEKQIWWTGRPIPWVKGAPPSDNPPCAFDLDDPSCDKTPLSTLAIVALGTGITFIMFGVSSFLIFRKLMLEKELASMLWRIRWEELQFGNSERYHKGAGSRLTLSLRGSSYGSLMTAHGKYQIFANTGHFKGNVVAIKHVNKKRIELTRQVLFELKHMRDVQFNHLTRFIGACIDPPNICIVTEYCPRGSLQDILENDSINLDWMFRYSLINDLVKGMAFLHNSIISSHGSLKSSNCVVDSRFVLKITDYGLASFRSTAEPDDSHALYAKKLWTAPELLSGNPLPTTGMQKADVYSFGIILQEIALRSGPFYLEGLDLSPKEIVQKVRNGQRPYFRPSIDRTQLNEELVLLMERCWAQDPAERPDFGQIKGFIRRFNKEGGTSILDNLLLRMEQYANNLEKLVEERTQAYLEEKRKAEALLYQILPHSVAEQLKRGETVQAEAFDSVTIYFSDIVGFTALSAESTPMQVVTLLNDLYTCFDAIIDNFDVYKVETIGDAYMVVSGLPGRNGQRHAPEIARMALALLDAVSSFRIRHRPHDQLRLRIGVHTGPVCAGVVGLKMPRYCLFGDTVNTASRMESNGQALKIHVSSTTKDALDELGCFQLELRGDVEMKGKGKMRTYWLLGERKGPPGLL
NOD2-RIPK2 inh = NOD2-RIPK2 binding disruptors in cells, primary screen, fluorescence, CHO cells, BLA complementation; inhibition, % at 4.98 µM; CCF4 ratio; AID 624267, 2012; Receptor-interacting serine/threonine-protein kinase 2 (Homo sapiens), O43353; hit rate 0.38% among 360,000; in the data active = inhibition above about 21%
Neddyl block = inhibitors of cullin neddylation, primary screen, biochemical, TR-FRET, uHTS, NAE and Ubc12. inhibition, % at 25 µM. hit rate 0.58% among 360,000; in the data active = inhibition above about 36%
Numbers stand for hits; 0 = inactive; - = no result given. Sampled rows, rich in hits. Any-hit rate of the full collection: about 1.2%.

SMILES | TLR9-MyD88 block | NPR1 activator | TLR4 MyD88 comp | NPR2 activator | NOD2-RIPK2 inh | Neddyl block
C#CCOCCOCCOCCNc1nc(N2CCN(C(=O)CCCCCCCCCCNC(=O)[C@@H](CCSC)n3cc(CCO)nn3)CC2)nc(N2CCN(C(=O)CCCCCCCCCCNC(=O)[C@H](CCCN=C(N)N)n3cc(C[C@@H](C)CC)nn3)CC2)n1 | 0 | - | - | - | 41.3 | 0
Cc1ccccc1NC(=O)NNC(=O)c1ccc2ccccc2c1 | 0 | 0 | - | 0 | 0 | 0
CCCCN(CC)C(=O)c1cc2cc3ccc(OC)cc3nc2o1 | 0 | 0 | 0 | 0 | 0 | 56.4
COc1ccc(-n2c(SCC(=O)Nc3cc(C)on3)nc3c([nH]c4ccccc43)c2=O)cc1 | 0 | 77.2 | 0 | 0 | 0 | 0
CC(=O)Nc1ccc(C(=O)N/N=C/c2cc(Br)cc(Br)c2O)cc1 | 0 | 0 | 0 | 0 | 0 | 0
Nc1[nH]c2cc(C(F)(F)F)ccc2c1C(=O)NCc1ccc(F)cc1 | - | 0 | - | 0 | - | -
Cc1ccccc1OCC(=O)NNC(=O)c1ccc2c(=O)n3c(nc2c1)CCC3 | 0 | 0 | - | 0 | 0 | 0
CCN1CCN(S(=O)(=O)c2ccc3c4c(cccc24)C(=O)N3CC)CC1 | 0 | 0 | - | 0 | 0 | 58
CCN(CC(=O)Nc1ccc(NC(C)=O)cc1)C(=O)c1ccc(S(=O)(=O)N2CCCC2)cc1 | 0 | 0 | - | 0 | 0 | 0
CCCOc1ccccc1N/C(=N\S(=O)(=O)c1ccc(C)cc1)Nc1nc(C)cc(C)n1 | 0 | 45.3 | 0 | 53.6 | 0 | 0
c1ccc(-c2cccc3[nH]cc(-c4ccccc4)c23)cc1 | - | 0 | - | 0 | - | -
Cc1nn(C)cc1/C=C/C(=O)c1ccccc1 | 0 | 0 | 0 | 0 | 0 | 0
Cc1ccc(Sc2ccc(S(=O)(=O)Nc3ccc(C(=O)O)cc3)cc2)cc1C | 0 | 0 | - | 0 | 0 | 0
CCCCN(C)C(=O)c1cc2cc3ccc(OC)cc3nc2s1 | 0 | 0 | 0 | 0 | 0 | 42.5
CCOC(=O)c1ccccc1NC(=O)COC(=O)c1ccc(OCC(=O)N2CCOCC2)c(OCC)c1 | 0 | 0 | - | 35.4 | 0 | 0
Cc1ccc(F)c(Cn2cnc3c(cnn3C(C)(C)C)c2=O)c1Cl | 0 | 0 | - | 38.0 | 0 | 0
CCOC(=O)[C@]12CCCCC/C=C\1N(CCc1ccc(Cl)cc1)C(=O)[C@H]2CC(=O)NCC1CCCCC1 | - | 0 | - | 0 | - | -
CC(=O)C1=C(C)NC(SCC(N)=O)=C(C#N)C1c1ccco1 (configuration not stated) | 0 | 0 | 0 | 0 | 0 | 0
Cc1ccc2nc(C)cc(N/N=C/c3ccccc3O)c2c1 | 0 | 0 | - | 0 | 0 | 0
COc1ccc(-c2nn(-c3ccccc3)cc2/C=N/NC(=S)NC(C)C)cc1OC | 0 | 0 | 0 | 41.9 | 0 | 0
CCCCNC(=O)O[C@H]1CC[C@@]23CCCN2C(=O)CCC[C@H]3[C@H]1CCC | - | 0 | - | 0 | - | -
CC1(C)Cc2c(c(-c3ccco3)nc3sc4c(NCCCO)ncnc4c23)CO1 | 0 | 0 | - | 0 | 0 | -
Nc1ccc2nc(-c3ccccn3)[nH]c2c1 | 0 | 0 | 0 | 0 | 0 | 0
CC(C)(C)C(=O)NC1CCCCN(Cc2cccc(Cl)c2)C1=O (configuration not stated) | - | 0 | - | 0 | - | -
COc1cc(OC)c2c(-c3cccc(-c4ccc(CO)cc4)c3)cc(=O)oc2c1 | 0 | - | - | - | 23.2 | 0
SMILES | TLR9-MyD88 block | NPR1 activator | TLR4 MyD88 comp | NPR2 activator | NOD2-RIPK2 inh | Neddyl block
O=C(NCCCc1ccccc1)[C@H](Cc1c[nH]c2ccccc12)NC1(C(=O)NCCc2c[nH]c3ccccc23)CCC1 | - | 0 | - | 0 | - | -
COc1ccc(-n2c(SCC(=O)Nc3ccc([N+](=O)[O-])cc3OC)nc3ccccc32)cc1 | 0 | 0 | 0 | 0 | 0 | 0
C=CCN1C(=O)[C@H](CC(=O)N2CCCCC2)[C@@]2(C(=O)OCC)CCCC=C12 | - | 0 | - | 0 | - | -
Cc1ccc(CNC(=O)c2cccc3c2C(=O)c2ccc(N4CCOCC4)cc2S3(=O)=O)cc1 | 0 | 0 | - | 0 | 0 | 0
COc1ccc(NS(=O)(=O)c2cn(C)cn2)cc1 | 0 | 0 | - | 0 | 0 | 0
O=C(CCc1c[nH]c2ccccc12)N1CCN(c2ccc(F)cc2)CC1 | 0 | 0 | 0 | 0 | 0 | 0
N#CC1=C(N)Oc2cc(N)ccc2C1c1cccc(F)c1 (configuration not stated) | 0 | 43 | - | 0 | 0 | 0
CCCn1cnc2c(=S)nc(N)[nH]c21 | 0 | 43.1 | - | 44.2 | 0 | 0
C[N+]1(CCC(=O)c2ccccc2)CCCCC1 | 0 | 72.5 | 0 | 0 | 0 | 0
COc1cc(F)c(C2=CC(=O)C[C@H](c3ccc(Cl)cc3)C2)cc1F | 0 | 0 | - | 0 | 0 | 0
CCN1CCN(c2cc(C)c3cc(NC(=O)CCC(=O)Nc4ccc(OC)c(OC)c4)ccc3n2)CC1 | 0 | 0 | - | 0 | 0 | 0
COc1cccc(-c2ccc3ncnc(NCc4cccc(C)c4)c3c2)c1 | 0 | 0 | - | 0 | 0 | 0
COC(=O)[C@]12C[C@H](CC(=O)NCc3ccc(OC)c(OC)c3)C(=O)N(Cc3ccco3)C1=C[C@H](C1CCCC1)O[C@@H]2C | - | 0 | - | 0 | - | -
Cc1ccc(-n2c(SCC(=O)Nc3ccc(OCc4ccccc4)cc3)nnc2-c2ccccc2)cc1 | - | 0 | - | 0 | - | -
COC(=O)[C@]12C[C@H](CC(=O)N3CCCC3)C(=O)N(CCc3ccc(OC)c(OC)c3)C1=C[C@H](C1CCCC1)O[C@@H]2C | - | 0 | - | 0 | - | -
O=C(CCN1CCCCC1)c1ccccc1 | 0 | 62.0 | 0 | 0 | 0 | 0
CCOC(=O)c1cc(-c2ccccc2)nc2ccc(C)cc12 | 0 | 0 | - | 0 | 0 | 40
COc1cc(NC(=O)COc2ccccc2C)ccc1NC(=O)c1ccco1 | 0 | 0 | - | 0 | 0 | 46
COc1cccc(C2=CC(c3ccc(N(C)C)cc3)n3ncnc3N2)c1 (configuration not stated) | - | - | 0 | - | - | -
CCOc1ccc(-c2ccc3nnc(SCC(=O)NCC4CCCO4)n3n2)cc1 (configuration not stated) | 0 | 0 | - | 0 | 0 | 54
O=S(=O)(Nc1nc2ccccc2nc1N1CCc2ccccc2C1)c1ccc(Br)cc1 | 0 | 0 | 0 | 0 | 0 | 60.7
O=C(O)c1cc(NN=Nc2ccc(Br)cc2)cc([N+](=O)[O-])c1 | 0 | 43.1 | - | 0 | 0 | 0
NC(=O)CCCn1c(C(=O)c2cc(Cl)c(N)c(Cl)c2)c2ccc([N+](=O)[O-])cc2[n+]1[O-] | 0 | 0 | - | 58.4 | 0 | 0
C#CCOCCOCCOCCNc1nc(N2CCN(C(=O)CCCCCCCCCCNC(=O)[C@H]([C@@H](C)CC)n3cc(CCCCN=C(N)N)nn3)CC2)nc(N2CCN(C(=O)CCCCCCCCCCNC(=O)[C@@H]([C@H](C)O)n3cc(C)nn3)CC2)n1 | 0 | - | - | - | 40.5 | 0
O=C(O)CCn1c(-c2ccccc2)cc2ccccc21 | 0 | 0 | 0 | 0 | 0 | 50
Clc1ccc(-c2nc(N3CCOCC3)nc3ccccc23)cc1 | 0 | 0 | - | 0 | 0 | 44
Cc1ccc(C(=O)O)cc1N=Cc1cc(Br)cc(Br)c1O | 0 | - | 0 | - | 0 | 41
ClCc1nnc(-c2cc3c(s2)CCCC3)o1 | 0 | 53.9 | 0 | 0 | 0 | 0
CC1(C)Cc2c(cnn2-c2ccccc2)C(NC(=O)c2ccc[n+]([O-])c2)C1 (configuration not stated) | 0 | 0 | - | 0 | 0 | 0
C#CCOCCOCCOCCNc1nc(N2CCN(C(=O)CCCCCCCCCCNC(=O)[C@H](CCCCN)n3cc(C[C@@H](C)CC)nn3)CC2)nc(N2CCN(C(=O)CCCCCCCCCCNC(=O)[C@@H]([C@H](C)O)n3cc(C)nn3)CC2)n1 | 0 | - | - | - | 34.8 | 0

Screens as filed in PubChem BioAssay.
